Source: PubChem BioAssay AID652115 (Broad Institute, 2013)
“And” between values parts separate entries of the source, which are not always exact repeats. Equal values may be shown once. Among all 330,000 compounds or so, about 3,800 (1.2%) were called active. For the sample, actives were picked, then their nearest neighbours and some compounds at random. A number with no mark means an inactive call. Cut-off read from the data, not from the text of the source: active = inhibition above about 15%; inconclusive = no clear call, values can overlap the other calls; inactive = below that.

target: NAD-dependent protein deacylase sirtuin-5, mitochondrial (Homo sapiens) (UniProt Q9NXA8); assay: SIRT5 desuccinylase inhibitors, primary screen, biochemical, fluorescence imaging, single point, set 5 (AID 652115); conditions: Purified SirT5, succinyl-peptide AMC, trypsin-coupled fluorescence; at 15 µM; hits give high values
Sequence (Q9NXA8 whole entry, looked up): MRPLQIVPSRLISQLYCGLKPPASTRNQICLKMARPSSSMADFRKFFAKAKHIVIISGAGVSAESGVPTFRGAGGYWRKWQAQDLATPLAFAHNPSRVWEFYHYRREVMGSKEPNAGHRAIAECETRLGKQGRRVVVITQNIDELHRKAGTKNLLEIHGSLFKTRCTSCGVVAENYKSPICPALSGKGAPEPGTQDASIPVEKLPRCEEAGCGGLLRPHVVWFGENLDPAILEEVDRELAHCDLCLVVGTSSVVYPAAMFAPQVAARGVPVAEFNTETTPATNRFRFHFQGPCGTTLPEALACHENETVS

| SMILES | inhibition |
| --- | --- |
| CCOC(=O)[C@]12CCCC=C1N(CCC1=CCCCC1)C(=O)[C@H](CC(=O)N1CCCCC1)C2 | -0.497% |
| COC(=O)C(CC#Cc1ccc2c(c1)[C@]1(C(=O)N2)[C@H](c2ccccc2OCCO)N2[C@H](c3ccccc3)[C@H](c3ccccc3)OC(=O)[C@H]2[C@@H]1C(N)=O)C(=O)OC | 19.5% (active) |
| C[C@@H]1CN([C@@H](C)CO)C(=O)c2cc(NS(C)(=O)=O)ccc2O[C@@H](C)CCCCO[C@@H]1CN(C)C(=O)c1ccccc1 | 0.623% |
| Cc1ccccc1-c1ccc(C2[C@@H]3CN(C(=O)C4CCCCC4)C[C@H]2N3)cc1 (stereo partly drawn) | -6.18% and -1.65% |
| Cc1cccnc1C(NC(=O)C1CCN(Cc2ccc(Cl)c(Cl)c2)CC1)c1ccc(Cl)cc1 (stereo not drawn) | 0.115% |
| COc1ccccc1-c1nnc(NC(=O)c2ccc3ncsc3c2)o1 | 20.5% (active) |
| CC(C)CC#Cc1cnc2c(c1)C(=O)N([C@@H](C)CO)C[C@@H](C)[C@@H](CN(C)S(=O)(=O)c1cccs1)O2 | 3.74% |
| C[C@H]1CN([C@@H](C)CO)S(=O)(=O)c2ccc(C#Cc3ccccc3)cc2O[C@H]1CN(C)S(=O)(=O)c1cn(C)cn1 | 2.56% |
| COc1ccccc1S(=O)(=O)N(C)C[C@H]1Oc2cc(C#CCC3CCCC3)ccc2S(=O)(=O)N([C@@H](C)CO)C[C@H]1C | 16.1% (active) |
| Cc1scc(C(=O)NNC(=S)NCc2ccccc2)c1C | -0.205% |
| C[C@@H]1CN([C@H](C)CO)C(=O)c2cccc(NC(=O)c3cnccn3)c2O[C@@H]1CN(C)Cc1ccc(C(=O)Nc2ccccc2N)cc1 | 15.1% (active) |
| Oc1cccc2cc(-c3ccncc3)cnc12 | -0.877% |
| CO[C@H]1CN(C)C(=O)c2cc(NC(=O)c3cnccn3)ccc2OC[C@@H](C)N(CC2CC2)C[C@@H]1C | 0.994% |
| C[C@H](CO)N1C[C@H](C)[C@@H](CN(C)C(=O)Nc2ccnc(N3CCOCC3)c2)OCc2ccccc2-c2c(n(C)c3ccccc23)C1=O | -5.68% |
| Cc1cc(C)c2[nH]c(=O)c(CN(Cc3ccccc3)C(=S)NCCCN(C)C)cc2c1 | -6.33% |
| COc1cccc(C(=O)Nc2ccc3c(c2)C(=O)N(C)[C@@H]2CC[C@H](CC(=O)NCCCN4CCOCC4)O[C@H]2CO3)c1 | 1.19% |
| O=S(=O)(Cc1ccccc1)N1CCCCN2[C@@H](CO)[C@@H](c3ccc(-c4ccc(F)cc4)cc3)[C@@H]2C1 | 4.06% |
| C[C@@H]1CN([C@H](C)CO)C(=O)c2cc(NC(=O)NC3CCCCC3)ccc2O[C@@H](C)CCCCO[C@H]1CN(C)C(=O)Nc1ccccc1 | 3.67% |
| O=C(c1cccc(S(=O)(=O)N2CCCC2)c1)N(Cc1ccco1)C1CCS(=O)(=O)C1 (stereo not drawn) | 18.1% (active) |
| CC1COc2ccccc2N1C(=O)c1cccnc1Cl (stereo not drawn) | -1.34% |
| C[C@H](O)C#Cc1cnc2c(c1)C(=O)N([C@@H](C)CO)C[C@H](C)[C@@H](CN(C)C(=O)c1ccccc1)O2 | -1.59% |
| O=C(C[C@@H]1C=C[C@@H](NC(=O)C2CC2)[C@H](CO)O1)NCCCN1CCOCC1 | 4.53% |
| Cc1c(C(N)=O)sc2ncn(CCOc3ccccc3)c(=O)c12 | 25.5% (active) |
| C/C=C/c1cnc2c(c1)C(=O)N([C@@H](C)CO)C[C@@H](C)[C@@H](CN(C)C(=O)c1cnccn1)O2 | -1.71% |
| COc1cc(OC)c(S(=O)(=O)Nc2ccccc2C(=O)O)cc1S(=O)(=O)Nc1ccccc1C(=O)O | 0.719% |

| SMILES | inhibition |
| --- | --- |
| C/C=C/c1ccc(C2[C@H]3CNC[C@@H]2N3Cc2cccc(OC)c2)cc1 (stereo partly drawn) | -2.37% and 0.748% |
| Cc1ccc(S(=O)(=O)N2C[C@@H]3CCCC[C@@H]3[C@@H](C)[C@H]2c2cn(Cc3ccccc3)c3ccc(F)cc23)cc1 | 26.5% (active) |
| CC(C)OCCCNC(=S)N1CCC(C(=O)c2ccc3c(c2)OCCO3)CC1 | 26.6% (active) |
| CC(C)NC(=O)N(C)C[C@H]1Oc2cc(C#Cc3ccccn3)ccc2S(=O)(=O)N([C@H](C)CO)C[C@@H]1C | -0.996% |
| C=C(C)COc1ccc(-c2nc(N)ncc2-c2ccccc2OC)c(O)c1 | -0.166% |
| Cc1ccc(S(=O)(=O)N(C)C[C@@H]2Oc3ccc(NC(=O)Cc4cn(C)c5ccccc45)cc3C(=O)N([C@@H](C)CO)C[C@@H]2C)cc1 | 4.27% |
| Cn1cnc(S(=O)(=O)N2C[C@H](O)COC[C@@H]3O[C@H](CC(=O)NC4Cc5ccccc5C4)CC[C@H]32)c1 | 1.91% |
| C[C@@H]1CN([C@@H](C)CO)C(=O)c2cccc(NC(=O)Nc3ccc(F)cc3)c2O[C@H]1CN(C)Cc1ccc(-c2ccccc2)cc1 | -1.08% |
| CC1(C)N=C(N)NC(Nc2ccc(Cl)cc2)=N1 | 24.2% (active) |
| O=C(C[C@H]1CC[C@H](NS(=O)(=O)c2ccccc2)[C@H](CO)O1)NCc1ccncn1 | 6.51% |
| O=C(N[C@H]1CC[C@H](CCn2cc(-c3ccccc3F)nn2)O[C@@H]1CO)c1ccc2c(c1)OCO2 | 1.25% |
| C[C@@H]1CN([C@@H](C)CO)C(=O)c2cccc(NC(=O)CCCCCC(=O)Nc3ccccc3N)c2O[C@H]1CN(C)C(=O)Nc1ccccc1 | -0.269% |
| N#CCc1c(C#N)c(N)nc(N2CCCC2)c1C#N | 26.2% (active) |
| C[C@H](CO)N1C[C@H](C)[C@@H](CN(C)S(=O)(=O)c2ccc(F)cc2)OCCCC[C@H](C)Oc2ccc(NC(=O)CCCN(C)C)cc2C1=O | -2.49% |
| CCOC(=O)c1c(-c2ccccc2)oc2ccc(OCC(=O)NN)cc12 | 6.17% |
| C[C@@H]1CN([C@@H](C)CO)C(=O)c2cc(-c3cncnc3)cnc2O[C@H]1CN(C)Cc1cncnc1 | 4.33% |
| CCCC#Cc1ccc([C@@H]2[C@@H](CO)N3C(=O)CN(C(=O)Nc4cccc(F)c4)C[C@H]23)cc1 | 6.12% |
| Cc1ccc(NC(=O)Cn2sc3ccccc3c2=O)cc1 | 19.6% (active) |
| C[C@H](CO)N1C[C@H](C)[C@@H](CN(C)C(=O)c2ccncc2)Oc2cc(/C=C/c3ccccc3)ccc2S1(=O)=O | 0.659% |
| O=C(NCCCc1ccccc1)C1CCC(=O)N(CCc2ccc(Cl)cc2)C1 (stereo not drawn) | -3.16% |
| Cc1cc(N2C(=O)C(O)=C(C(=O)c3ccc(C)o3)C2c2ccc(OCc3ccccc3)cc2)no1 (stereo not drawn) | 19.4% (active) |
| C[C@@H]1CN([C@H](C)CO)C(=O)c2cc(C#CCC3CCCC3)cnc2O[C@H]1CN(C)Cc1ccccn1 | -6.11% |
| CN1C(=O)c2cc(NC(=O)C3CCOCC3)ccc2OC[C@H]2O[C@@H](CC(=O)NCC3CCCCC3)CC[C@@H]21 | 12.7% |
| C[C@@H]1CN([C@@H](C)CO)S(=O)(=O)c2ccc(C#CCC3CCCC3)cc2O[C@H]1CN(C)C(=O)CC1CC1 | 9.11% |
| Cc1ccc(S(=O)(=O)N(Cc2cc3ccccc3[nH]c2=O)CC2CCCO2)cc1 (stereo not drawn) | 23.6% (active) |

| SMILES | inhibition |
| --- | --- |
| Cc1ccc(C(=O)OCC(=O)N2CCCCCC2)cc1S(=O)(=O)N1CCOCC1 | 1.4% |
| CO[C@@H]1CN(C)C(=O)c2cc(NC(=O)c3cnccn3)ccc2OC[C@@H](C)N(C(=O)C2CC2)C[C@@H]1C | 2.16% |
| C[C@H]1CN([C@@H](C)CO)C(=O)c2cc(NC(=O)Cc3cn(C)c4ccccc34)ccc2O[C@H]1CN(C)Cc1ccc(Cl)c(Cl)c1 | 7.81% |
| Cc1cnc(C)c(N2CCN(C(=O)C3CCC(=O)N(CCc4cccc(F)c4)C3)CC2)n1 (stereo not drawn) | -3.12% |
| O=C(COC(=O)c1ccc([N+](=O)[O-])o1)NC12CC3CC(CC(C3)C1)C2 | -5.22% |
| C[C@@H]1CN([C@H](C)CO)S(=O)(=O)c2ccc(C#CCC3CCCC3)cc2O[C@H]1CN(C)Cc1ccc(C(=O)O)cc1 | 15.8% (active) |
| O=C(CN1CCOCC1)N1CCCCN2[C@@H](CO)[C@H](c3ccc(-c4ccccc4)cc3)[C@@H]2C1 | -2% |
| O=C(c1cccs1)N(Cc1cc2ccccc2[nH]c1=O)CC1CCCO1 (stereo not drawn) | 0.632% |
| C[C@H](CO)N1C[C@H](C)[C@H](CN(C)C(=O)Nc2ccc3c(c2)OCO3)Oc2cc(C#Cc3ccncc3)ccc2S1(=O)=O | -1.42% |
| Cc1ccc(SCCC(=O)Nc2cc(C)on2)cc1 | -2.48% |
| CC(C)c1nnc(NC(=O)CCC(=O)N2CCN(c3cccc(Cl)c3)CC2)s1 | 0.459% |
| CO[C@H]1CN(C)C(=O)c2ccc(NC(=O)Nc3ccc(Cl)cc3)cc2OC[C@H](C)N(C(=O)Nc2c(C)noc2C)C[C@@H]1C | -0.008% |
| C#CCOc1ccc(/C=C2/C(=O)NN(c3ccccc3)C2=O)cc1OC | 98.1% (active) |
| C[C@@H]1CN([C@@H](C)CO)S(=O)(=O)c2ccc(C#Cc3ccc(F)cc3)cc2O[C@@H]1CN(C)CC1CC1 | 15.1% (active) |
| O=C(C[C@H]1CC[C@@H]2[C@H](COC[C@H](O)CN2S(=O)(=O)c2ccccc2)O1)N1CCOCC1 | -0.872% |
| CO[C@H]1CN(C)C(=O)c2ccc(NC(=O)c3cnccn3)cc2OC[C@H](C)N(C)C[C@@H]1C | 0.983% |
| C[C@H]1CN([C@@H](C)CO)C(=O)c2cc(-c3cccc(F)c3)cnc2O[C@@H]1CN(C)S(C)(=O)=O | 0.285% and -8.78% |
| Cc1ccc(S(=O)(=O)NC[C@H]2CC[C@@H]3[C@@H](CN3Cc3ccccc3C(=O)O)O2)cc1 | -3.22% |
| C/C=C/c1ccc2c(c1)O[C@H](CN(C)Cc1ccccc1)[C@H](C)CN([C@@H](C)CO)S2(=O)=O | 3.6% |
| O=C(Nc1ccc(C(F)(F)F)cc1)N[C@@H]1CC[C@H](CCNC(=O)c2ccccc2F)O[C@@H]1CO | 0.363% |
| C[C@@H]1CN([C@@H](C)CO)S(=O)(=O)c2ccc(C3=CCCC3)cc2O[C@@H]1CN(C)Cc1ccncc1 | 0.906% |
| C/C=C/c1cnc2c(c1)C(=O)N([C@@H](C)CO)C[C@@H](C)[C@H](CN(C)Cc1cncnc1)O2 | -2.68% |
| C[C@H](CO)N1C[C@H](C)[C@@H](CN(C)C)Oc2c(NC(=O)Nc3ccc(F)cc3)cccc2C1=O | -3.52% |
